# Compound activity: PubChem BioAssay, National Center for Advancing Translational Sciences (NCATS)
# Only some compounds are listed: those with a hit (about 11% of all), similar ones and a draw of the others.
# Pf growth 96h = P. falciparum growth inhibition at 96 hour, primary screen for plastid delayed-death inhibitors | Potency, µM (series often up to 28.7 µM), for inactives: at the top dose activity change, negative = inhibition, usual class: inhibitors | 6.9% of 320,000 active | P. falciparum luciferase reporter growth, 96 h
#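 Two-generation exposure (96 h) targets delayed-death phenotype. Reporter parasites carrying integrated firefly luciferase, in red cells at 2% hematocrit and 0.05% parasitemia final, kept at 37 C, 5% CO2; luminescence loss indicates inhibition.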
# AmpC inh no detg = blocks E. coli AmpC beta-lactamase in detergent-free assay; AmpC nitrocefin hydrolysis, absorbance 480 nm, 0.0001% Triton; Potency, µM (titrated, usually from 57.1 µM), without a hit: top-dose activity change, negative = inhibition, usual class: inhibitors; 0.52% of 330,000 active;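 further: plate controls were no compound for no effect and no enzyme for full effect; nearly all actives have a fitted effect of over 20% in size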
# Target sequence (P00811 whole entry, looked up): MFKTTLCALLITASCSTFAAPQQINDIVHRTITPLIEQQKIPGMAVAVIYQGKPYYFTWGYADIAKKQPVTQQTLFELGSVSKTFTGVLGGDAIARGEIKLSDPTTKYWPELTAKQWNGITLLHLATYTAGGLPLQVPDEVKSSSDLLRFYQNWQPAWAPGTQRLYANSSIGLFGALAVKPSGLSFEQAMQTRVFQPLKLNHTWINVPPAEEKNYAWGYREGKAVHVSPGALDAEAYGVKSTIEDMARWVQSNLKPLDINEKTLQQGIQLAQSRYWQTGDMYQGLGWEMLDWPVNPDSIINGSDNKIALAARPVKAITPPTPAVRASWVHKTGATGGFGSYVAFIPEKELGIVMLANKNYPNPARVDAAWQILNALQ
#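 20 mM phosphate pH 7.0 + 0.01% (detergent screen) or 0.0001% Triton X-100; 5.3 nM AmpC reagent; cpd preinc 15 min RT; nitrocefin (800 uM stock) to start; A480 q20 s × 4 min; Activity was normalised to no-enzyme and no-compound control wells.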
# AmpC detergent = inhibitors of E. coli AmpC beta-lactamase with detergent; 0.041% of 370,000 active; AmpC hydrolysis of nitrocefin, absorbance 480 nm, 0.01% Triton; Potency, µM (doses to about 114 µM), inactives show top-dose activity change, negative = inhibition, hits mostly inhibitors; AID 485294;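 further: 0% = no-compound wells and -100% = no-enzyme wells; nearly all actives have a fitted effect of over 25% in size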
#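 AmpC (5.3 nM in the dispensed reagent) in 20 mM phosphate pH 7.0 with 0.01% (detergent screen) or 0.0001% Triton X-100 was preincubated with compounds for 15 min at room temperature. Nitrocefin was then added from an 800 uM solution, and hydrolysis was followed at 480 nm.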
# Pf growth 48h = inhibits P. falciparum growth in the first generation, 48 h | P. falciparum luciferase growth in erythrocytes, 48 h | Potency, µM (highest dose often 28.7 µM), inactives show at the top dose activity change, negative = inhibition, most hits filed as inhibitors | AID 504832 | 5.9% of 310,000 active
#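 Growth was read as firefly luciferase luminescence after a 48 h, 37 C, 5% CO2 exposure of compounds to reporter-bearing P. falciparum cultures (0.1% parasitemia, 2% hematocrit final) in Albumax-supplemented RPMI 1640.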
# AMA1-RON2 inh = disrupts binding of P. falciparum AMA1 to RON2. AID 720542. AlphaScreen AMA1-biotinylated RON2 peptide binding. 0.2% of 360,000 active. Potency, µM (highest dose often 58.2 µM), inactives show top-dose activity change, negative = inhibition, hits mostly inhibitors;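 further: 0% = vehicle wells and -100% = peptide control; nearly all actives have a fitted effect of over 45% in size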
#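 AMA1 (3D7) with his tag at 25 nM final met compounds first, then biotinylated RON2 peptide at 25 nM; detection used donor plus acceptor beads, 10 µg/mL apiece, read by AlphaScreen after 30 min at room temperature.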
# HCV inh = inhibitors of hepatitis C virus infection; Potency, µM (titrated, usually from 41.8 µM), inactives show at the top dose activity change, negative = inhibition, actives largely listed as inhibitors; 3.4% of 340,000 active; Huh7.5.1 HCVcc-Cre infection, luciferase reporter, 44 h
#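 Reporter virus HCVcc-Cre (~0.5 moi) infects cells exposed to compound; seeding density 1,000 cells/well with 4 h settling beforehand. Luminescence, 15 sec read, taken 44 h post-infection following a 15 min RT substrate incubation.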
# * marks the source's active call; other numbers are inactive results; ? = inconclusive; / = not tested or not shown; ! = repeats disagree; [ ] = another dose, or the depositor's remark. The call rests on the fitted dose curve; in most records, active means well fitted curve in the direction sought with a large enough effect; inconclusive means small, poorly fitted or top-dose-only effect, or another doubt; inactive means no such curve, though single readings can be large; an effect the other way counts as inactive or inconclusive. Unless noted, on the % scale 0 is the no-effect control and ±100 the full control effect; potency means the concentration at half of the fitted maximal effect.
SMILES,Pf growth 96h,AmpC inh no detg,AmpC detergent,Pf growth 48h,AMA1-RON2 inh,HCV inh
O=C(Cc1coc2cc(O)ccc12)N1CCN(S(=O)(=O)c2ccc(Br)cc2)CC1,/,/,/,/,-2%,11µM*
CC(=O)N1c2c(cc(Br)cc2S(=O)(=O)N2CCN(c3ccccc3F)CC2)CC1C (stereo not drawn),12µM*,88%,?,?,-8%,?
Cc1ccc(S(=O)(=O)CC(=O)Nc2nc(-c3ccccc3)cs2)cc1,0%,-36%,1%,/,-7%,?
Cn1c(=O)n(CCc2ccccc2)c(=O)c2c1nc1n2CCCN1CCc1ccccc1,/,-12%,?,9.3µM*,-18%,?
COCCSc1ccccc1C(=O)Nc1cc([N+](=O)[O-])ccc1OC,?,-2%,3%,-4%,-5%,7.9µM*
CN1CCN(c2ccccc2NC(=O)c2cc3c(s2)-c2ccccc2OC3)CC1,?,224%,-1%,10µM*,5%,-11%
CC(C)(C)c1ccc(C2=NC(C)(C)N(CC(=O)Nc3ccc(F)c(F)c3)C2=O)cc1,/,/,1%,/,/,/
OCCOCCn1c(C(CO)Nc2nc(-c3cccc(Br)c3)cs2)nc2ccccc21 (stereo not drawn),/,/,/,/,54%,10%
O=C(Nc1c(-c2ccc(F)cc2)nc2ccccn12)c1ccccc1F,/,/,5%,/,/,/
COc1ccccc1N1CCN(C2CCN(S(=O)(=O)c3ccc(C)cc3)CC2)CC1,4.1µM*,39%,3%,?,-29%,-1%
CC(O)/C=C/c1cccc[n+]1C (stereo not drawn),?,21%,-2%,?,-5%,12%
N#CCCn1nc(-c2ccccc2)cc1Nc1ccccc1NC(=O)C(F)(F)F,?,7%,-10%,-15%,-3%,32%
COc1cccc(CN(C)CC(=O)Nc2cccc(C(F)(F)F)c2)c1OC,?,71%,1%,?,-4%,10µM*
CC(Sc1nnc(-c2cccs2)n1-c1ccccc1)C(=O)NCc1ccc2c(c1)OCO2 (stereo not drawn),10µM*,-8%,-17%,/,-2%,-14%
CC1CCc2c(sc3nnn(CC(=O)Nc4c(C(C)C)cccc4C(C)C)c(=O)c23)C1 (stereo not drawn),/,/,22%,/,/,/
CCSc1ncnc2sc3c(c12)CCC3,-24%,-10%,0%,/,5%,25µM*
CN(C(=O)c1ccco1)c1nc(-c2ccc(Cl)cc2)cs1,6.6µM*,-20%,?,119%,-1%,1%
CCC(C(=O)NCc1ccc2c(c1)CCN2C(=O)c1ccc(F)cc1)c1ccccc1 (stereo not drawn),/,/,-2%,/,/,/
Cc1cc(C)c(S(=O)(=O)NCc2ccc3c(c2)CCN3C(=O)c2ccccc2)c(C)c1,/,/,4%,/,/,/
COCCNC(=O)c1cc(-c2ccccc2)n(CC2CC(c3ccc(OC)cc3)=NO2)n1 (stereo not drawn),?,175%,-3%,-29%,-21%,13%
Cc1csc(=Nc2cccnc2)n1CC1CCCCC1,?,-14%,?,?,-4%,23%
CCN(CC)C(=O)CSc1nnc(-c2c[nH]c3ccccc23)o1,0.47µM*,0%,?,?,3%,11%
CCn1c2c(c(=O)n3ncc(C(=O)Nc4cccc(Cl)c4C)c13)CN(Cc1ccc(OC)cc1)CC2,/,/,4%,/,/,/
C=CCN(C(=O)CC(NC(C)=O)c1ccccc1)c1nc(-c2ccc(S(C)(=O)=O)cc2)cs1 (stereo not drawn),?,114%,-5%,9.3µM*,10%,?
Cn1nc([N+](=O)[O-])nc1Oc1ccccc1F,13µM*,-21%,?,-1%,2%,29%
CCOC(=O)C1CCN(S(=O)(=O)c2cc(Br)cc3c2N(C(=O)C2CC2)CC3)CC1,-1%,19%,3%,8.3µM*,-2%,12%
